# The entries come from a sample that favours hits as a whole.
# RE007 growth inh – qHTS Assay for Inhibitors of the HIV-1 protein Vpr. AID 651644, 2012. 0.21% of 360,000 active. S. pombe RE007 Vpr strain, BacTiter-Glo ATP luminescence, 24 h. Potency, µM (titrated, usually from 92.2 µM), without a hit: at the top dose activity change, negative = less growth, usual class: inhibitors; active = well fitted falling curve with a large enough effect; inconclusive = small, poorly fitted or top-dose-only effect; inactive = no such curve, though single readings can be large or run the other way; also: potency is read from the fitted curve at half-maximal effect; % is scaled to controls: 0 for no effect and ±100 for the full control effect; nearly all actives have a fitted effect of over 50% in size
#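 Fission yeast strain RE007, carrying one chromosomally integrated HIV-1 vpr copy, was seeded at OD 0.01 in PMG+AL medium with 23 nL pinned compound. After 24 h at 30 °C and 99% humidity, viability was read by BacTiter-Glo luminescence.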
# CHX counter – Cycloheximide Counterscreen for Small Molecule Inhibitors of Shiga Toxin | cell reporter, cycloheximide protein synthesis inhibition counterscreen | max response, % | 12% of 300,000 active | AID 2314, 2010; in the data active = max response mostly above about 13%, no sharp cut-off; inactive = mostly below about 14%; also: read at 38.3 µM for the half of the compounds with a filed dose; 0% is about no effect
# LmPK inhibitor – qHTS Assay for Inhibitors of Leishmania Mexicana Pyruvate Kinase (LmPK) | Q27686 | purified LmPK, Kinase-Glo ATP luminescence, 1 h | Potency, µM (series often up to 57.5 µM), inactives show top-dose activity change, negative = inhibition, actives largely listed as inhibitors | 0.37% of 290,000 active | AID 1721, 2009; also: potency is read from the fitted curve at half-maximal effect; % is scaled to controls: 0 for no effect and ±100 for the full control effect
#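 Kinase-Glo luminescence read after 1 h RT reaction of 0.1 nM LmPK with 0.5 mM PEP and 0.1 mM ADP. Activity scaled between uninhibited and enzyme-free controls.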
# Giardia FBPA inh – qHTS Assay for Inhibitors of Fructose-1,6-bisphosphate Aldolase from Giardia Lamblia | 0.71% of 290,000 active | purified Giardia FBPA | AID 2451, 2010 | Potency, µM (series often up to 59.6 µM), for the others: at the highest dose activity, negative = inhibition, actives largely listed as inhibitors; also: potency is read from the fitted curve at half-maximal effect; % is scaled to controls: 0 for no effect and ±100 for the full control effect; nearly all actives have a fitted effect of over 55% in size
# Target sequence (A8B2U2 whole entry, looked up): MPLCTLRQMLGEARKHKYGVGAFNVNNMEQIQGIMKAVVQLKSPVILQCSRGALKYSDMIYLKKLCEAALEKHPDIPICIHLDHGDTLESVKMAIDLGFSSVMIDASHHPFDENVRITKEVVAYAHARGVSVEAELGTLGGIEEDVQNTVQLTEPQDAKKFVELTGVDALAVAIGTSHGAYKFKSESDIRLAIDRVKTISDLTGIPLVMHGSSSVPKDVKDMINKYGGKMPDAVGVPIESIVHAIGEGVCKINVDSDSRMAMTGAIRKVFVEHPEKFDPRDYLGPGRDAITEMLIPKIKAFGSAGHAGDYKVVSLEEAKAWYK
#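 40 nM FBPA preincubated 10 min at RT with compound (up to 57.5 uM final), then substrate plus GAPDH/TPI/NAD/arsenate coupling and diaphorase/resazurin added. Fluorescence read after 20 min at RT, 525/598 nm.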
# Shiga toxin inh – A qHTS for Small Molecule Inhibitors of Shiga Toxin; Vero cells, Shiga toxin protein synthesis inhibition reporter; 9.2% of 290,000 active; inhibition, % at 38.7 µM; in the data active = inhibition mostly above about 28%, no sharp cut-off; inactive = mostly below about 43%; also: 0% is about no effect
# Tb PYK inh – qHTS of Trypanosoma Brucei Inhibitors; AID 624173, 2012; 0.12% of 410,000 active; TbPYK enzyme, Kinase-Glo Plus ATP luminescence, 45 min; Potency, µM (series often up to 76.8 µM), inactives show at the highest dose activity, negative = inhibition, hits mostly inhibitors; also: potency is read from the fitted curve at half-maximal effect; % is scaled to controls: 0 for no effect and ±100 for the full control effect; nearly all actives have a fitted effect of over 50% in size
#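 Screened from lowest to highest concentration, compounds were pinned into TbPYK/substrate mixtures, and ADP (130 uM final) was added. Plates sat at room temperature for 45 min prior to Kinase-Glo Plus detection by luminescence.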
# * = called active by the depositor; ? = inconclusive; / = no result given; + = active, no number; [ ] = dose if it differs, or a comment. Unless noted, calls follow the shape of the dose curve; as a rule, active = well fitted curve in the direction sought with a large enough effect; inconclusive = small, poorly fitted or top-dose-only effect, or another doubt; inactive = no such curve, though single readings can be large; an effect the other way counts as inactive or inconclusive.
SMILES,RE007 growth inh,CHX counter,LmPK inhibitor,Giardia FBPA inh,Shiga toxin inh,Tb PYK inh
CCNC(=S)NNC(=O)c1cc(-c2cccc(OC)c2)nc2ccccc12,-8%,71*,-29%,28%,43,-6%
O=C(NCC1CCCO1)c1cc2ccccc2o1 (configuration not stated),8%,24*,-5%,/,24,4%
CC(C)c1ccc(C(=O)NC(=S)NCc2cccnc2)cc1,-7%,16*,0%,0%,+,-11%
OC(c1ccc(F)cc1)c1nc(-c2cccc(F)c2)cs1 (configuration not stated),-9%,/,/,/,/,-8%
c1coc(-c2nc3cc4ccccc4cc3nc2-c2ccco2)c1,/,26*,/,/,66*,/
COc1ccccc1N1CCN(/N=C\c2ccccc2)CC1,3%,57*,21%,-11%,/,5%
O=C(Nc1ccccc1)c1ccc(Br)c(S(=O)(=O)Nc2ccccn2)c1,-1%,-1,13%,-9%,-3,0%
O=S1(=O)CCN2C(=N1)Sc1c2ccc2c1CCCC2,11%,25*,6%,-23%,69*,-18%
Cc1cc(C(=O)CN2C(=O)c3cccc(N)c3C2=O)c(C)n1Cc1cccs1,-5%,34*,3%,-1%,84*,-29%
CCN(c1ccc(C(=O)CN2C(=O)NC3(CCOc4ccccc43)C2=O)cc1)S(C)(=O)=O (configuration not stated),-1%,/,/,/,/,-6%
S=C(N/N=C/c1ccco1)NC1CC2CCC1C2 (configuration not stated),-13%,44*,-1%,24%,73*,9%
O=C(/C=C/c1ccccc1)NCCc1ccccc1,-14%,46*,7%,-9%,92*,2%
CCOC(=O)c1c(C)c(C(=O)Nc2ccc(N(C)C)cc2)c(C)n1CC,-3%,22*,3%,-1%,51,-18%
N/C(=N\OC(=O)COc1ccc2ccccc2c1Br)c1ccccn1,-11%,56*,-2%,-12%,119*,4%
O=C(CSc1nncc2ccccc12)Nc1cccc(C(=O)O)c1,6%,40*,3%,?,99*,-13%
COC(=O)c1ccc(N=Nc2ccccc2)cc1,0%,32*,-1%,1%,79*,-3%
OCCn1c(-c2ccc3c(c2)OCO3)csc1=Nc1ccccc1,-2%,37*,5%,0%,46*,3%
Cc1ccnc2ccc(-c3nc4ccccc4o3)cc12,-27%,21*,-10%,-11%,55*,-13%
CCOC(=O)C1(Cc2cccc(Cl)c2)CCCN(C(=O)c2cc(C)n(C)n2)C1 (configuration not stated),7%,-1,-3%,/,-18,-4%
CC1=C(C(=O)Nc2ccc(C)c(C)c2)C2(CCCCCC2)OC1=O,/,/,/,/,/,-17%[15.4 µM]
Cc1ccc(NC(=O)C2CCCN(C(=O)Nc3ccc(F)cc3)C2)cc1 (configuration not stated),-8%,10,-3%,7%,-3,9%
Cc1ccc(/C(O)=C/c2nc3ccccc3oc2=O)cc1,?,32*,?,-18%,68*,-12%
Cc1csc(NC(=O)c2cn3ccccc3n2)n1,?,-3,14µM*,?,-18,?
C#CCN(C(=O)c1ccc(OC2CCN(Cc3ccccn3)CC2)cc1)C1CCCCC1,19%,-2,0%,5%,-6,0%
CCC(=O)Nc1cccc(NC(=O)c2ccc3c(c2)OCO3)c1,-5%,19*,-19%,-8%,61*,-3%
SMILES,RE007 growth inh,CHX counter,LmPK inhibitor,Giardia FBPA inh,Shiga toxin inh,Tb PYK inh
CCNC(=O)CC1C(=O)N(c2ccc(F)cc2)C(=O)N1CCOC (configuration not stated),/,/,/,/,/,3%
COc1cccc(Cn2c(=O)c(C)nc3cnc(N4CCN(C)CC4)nc32)c1,/,/,/,-5%,/,/
CCCc1cc(C(=O)Nc2cccc([N+](=O)[O-])c2)cs1,-2%,65*,-4%,-19%,104*,0%
CC(C)(C)C(=O)COC(=O)c1cccc(NC(=O)c2ccco2)c1,16%,27*,2%,0%,27,0%
O=S(=O)(CCc1ccccc1)c1nc2ccccc2s1,/,/,/,2%,/,/
Cc1ccccc1OCC(=O)Nc1ccc2[nH]ncc2c1,2%,15*,-2%,11%,16,-5%
C/C(NC(=O)c1ccccc1)=C1/C(=O)CC2C1C2(C)C (configuration not stated),-20%,43*,-2%,8%,119*,-9%
CCOC(=O)Cc1csc(NC(=O)/C=C/c2ccc(Cl)cc2)n1,5%,23*,1%,4%,59*,-1%
O=C(O)C1C2C=CC(O2)C1C(=O)NCc1ccc2c(c1)OCO2 (configuration not stated),-27%,-3,0%,11%,-4,1%
Oc1ccc(Br)cc1/C=N/N1CCN(Cc2ccccc2)CC1,?,-3,4%,0%,3,4%
COc1cccc(N2CCN(C3CC(=O)N(c4ccc(Cl)c(Cl)c4)C3=O)CC2)c1 (configuration not stated),35µM*,-1,-4%,-6%,-2,1%
O=[N+]([O-])c1cc(-c2nnc(-c3ccccc3)o2)ccc1Oc1ccc(Cl)cc1,10%,32*,-5%,6%,61*,-1%
COc1ccc(C(=O)CCC(=O)O)c2ccccc12,/,/,/,/,/,-2%
CNS(=O)(=O)c1cn(CC(=O)N2CCN(c3cc(C)ccc3C)CC2)cc1S(=O)(=O)NC,/,/,/,/,/,0%[15.4 µM]
N#CC(c1ccc(Cl)cc1)c1c(Cl)cc(-n2ncc(=O)[nH]c2=O)cc1Cl (configuration not stated),/,/,/,/,/,2%
CC(C)CSc1nnc2c3ccccc3n(C)c2n1,-13%,34*,-1%,6%,/,0%
CCc1sc(C(=O)NCc2ccccc2)cc1C,15%,9,6%,-3%,35,0%

# Screens (PubChem BioAssay)
